This is an account of results in PubChem BioAssay.

Experiment [1] is described as follows: yeast 75Q aggregation reduction – 75Q-TubU reporter (AID 1593). The settings on record: Yeast 75Q polyglutamine aggregation reporter.
Experiment [2] is described as follows: blockers of cytochrome c efflux from mitochondria – biochemical, purified mitochondria (AID 1603).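 Note: mouse liver mitochondria challenged with calcium chloride; signal normalized to the plate average as 100%.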 The settings on record: stronger effect = lower value.
A short description of experiment [3]: polyglutamine aggregate formation blockers (AID 1604). The conditions noted are these: polyglutamine-induced protein aggregation inhibition assay; stronger effect = higher value; tested at 2.5 µM.
Experiment [4] is described as follows: Wnt pathway potentiators raising nuclear beta-catenin – imaging, WNT3A-conditioned medium, mouse C2C12, NPC library, primary screen (AID 1117326; in the data active = nuclear beta-catenin stimulation mostly above about 4.2%, no sharp cut-off; inactive = mostly below about 10%). The conditions noted are these: stronger effect = higher value.
Experiment [5] can be described thus: stimulators of insulin release from INS-1E, primary screen, cell-based, 5 mM glucose, NPC library (AID 1117329;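 active = compound raises insulin release from rat beta cells at 5 mM glucose, no numeric limit stated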). The conditions noted are these: rat INS-1E insulin secretion, at 10 µM, stronger effect = higher value.
Experiment [6] in a line: growth inhibition of GSK3B-pretreated HCT116 cells – cell-based, CellTiter-Glo, 0.2 to 20 µM (AID 1117336;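 active = compounds lowering colon cancer cell viability after pretreatment blocking the GSK3B kinase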). The conditions noted are these: HCT116 viability after GSK3B inhibitor, at 20 µM, stronger effect = higher value.
A short description of experiment [7]: inhibition of endothelial tube formation, primary screen, imaging, VEGF stimulated, CD31 staining, tube area, NPC library (AID 1117340). The conditions noted are these: VEGF-stimulated ADSC/ECFC co-culture, at 10 µM, stronger effect = higher value.
The nature of experiment [8]: GLP1 release stimulators, primary, NCI-H716, NPC library (AID 1117341;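 active = compound raises GLP1 secretion from the human gut endocrine cells, with no numeric limit stated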). The conditions noted are these: NCI-H716 cells, at 10 µM, stronger effect = higher value.
The nature of experiment [9]: HCT116 colon cancer cell growth inhibition, primary screen, CellTiter-Glo luminescence, NPC library (AID 1117342;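 active = compounds that lower survival of HCT116 colon cancer cells in the luminescence readout, no numeric limit stated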). The conditions noted are these: at 20 µM (top of the series).
Experiment [10] in a line: reduced SW480 viability measured with CellTiter-Glo, NPC library, primary (AID 1117343;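 active = compounds that lower viability of the colon cancer cells in the luminescence readout, with no numeric limit stated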). The settings on record: CellTiter-Glo luminescence; at 20 µM (top of the series).
A short description of experiment [11]: NPC library primary testing for decreased DLD-1 cell viability via CellTiter-Glo (AID 1117346;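 active = compounds that lower survival of DLD-1 colon cancer cells in the luminescence readout, no cutoff given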). The settings on record: DLD-1 viability, CellTiter-Glo luminescence; at 20 µM (top of the series).
Experiment [12] addresses 6-phosphogluconate dehydrogenase, decarboxylating (Homo sapiens) (UniProt P52209). Nature of the experiment: inhibition of human phosphogluconate dehydrogenase – biochemical, recombinant enzyme, NADPH absorbance, primary screen (AID 1159550;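 active = at least 20% inhibition of 6-phosphogluconate dehydrogenase activity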). The settings on record: recombinant 6PGD, NADPH absorbance 341 nm; at 10 µM; stronger effect = higher value.
Experiment [13] is described as follows: EMT-state selective cytotoxicity in co-culture – imaging, PC-3E GFP, TEM4-18 mCherry, primary screen (AID 1345086;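 active = compounds killing one labelled cell type while sparing the other, by normalised counts and ratio limits, not self-fluorescent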;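 for all read-outs here: cells exposed to compound for 72 h before imaging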;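 for red/green cell ratio (normalised): normalised mesenchymal count divided by normalised epithelial count so high means epithelial killing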). The settings on record: PC-3E GFP / TEM4-18 mCherry co-culture, imaging cell counts, at 1 µM; for red/green cell ratio (normalised): actives lie on both sides.
Experiment [14] relates to Aerobactin synthetase IucA (Klebsiella pneumoniae hvKP1). Nature of the experiment: IucA enzyme inhibition, primary screen, biochemical, Spectrum library (AID 1346200; call rule not given here;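 note: 100% = wells without compound and 0% = wells lacking enzyme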). The settings on record: malachite green pyrophosphate, A620, at 8 µM, stronger effect = lower value.
A short description of experiment [15]: viability loss with induced miR-34 in A549 – imaging, A549 dox-inducible miR-34, nuclei and caspase counts, primary screen (AID 1347080;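 active = compounds whose cell count with miR-34 switched on is under 0.7 times the count with it off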). The conditions noted are these: A549 miR-34 inducible, Hoechst nuclei count, 48 h.
Experiment [16] deals with Mitogen-activated protein kinase 7 (Homo sapiens) (UniProt Q13164). Nature of the experiment: Gal4-ERK5 driven luciferase induction – cell-based, HTS, primary screen (AID 1508626;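 active = luciferase signal above three times the same-plate solvent-only control wells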;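 note: luciferase driven by Gal4-ERK5 fusion binding five Gal4 sites before minimal TATA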). The conditions noted are these: HeLa Gal4-ERK5 transactivation, 18 h, at 5 µM, stronger effect = higher value.
Mitogen-activated protein kinase 7 (Homo sapiens), sequence (Q13164 whole entry, looked up, the tested form may be a part): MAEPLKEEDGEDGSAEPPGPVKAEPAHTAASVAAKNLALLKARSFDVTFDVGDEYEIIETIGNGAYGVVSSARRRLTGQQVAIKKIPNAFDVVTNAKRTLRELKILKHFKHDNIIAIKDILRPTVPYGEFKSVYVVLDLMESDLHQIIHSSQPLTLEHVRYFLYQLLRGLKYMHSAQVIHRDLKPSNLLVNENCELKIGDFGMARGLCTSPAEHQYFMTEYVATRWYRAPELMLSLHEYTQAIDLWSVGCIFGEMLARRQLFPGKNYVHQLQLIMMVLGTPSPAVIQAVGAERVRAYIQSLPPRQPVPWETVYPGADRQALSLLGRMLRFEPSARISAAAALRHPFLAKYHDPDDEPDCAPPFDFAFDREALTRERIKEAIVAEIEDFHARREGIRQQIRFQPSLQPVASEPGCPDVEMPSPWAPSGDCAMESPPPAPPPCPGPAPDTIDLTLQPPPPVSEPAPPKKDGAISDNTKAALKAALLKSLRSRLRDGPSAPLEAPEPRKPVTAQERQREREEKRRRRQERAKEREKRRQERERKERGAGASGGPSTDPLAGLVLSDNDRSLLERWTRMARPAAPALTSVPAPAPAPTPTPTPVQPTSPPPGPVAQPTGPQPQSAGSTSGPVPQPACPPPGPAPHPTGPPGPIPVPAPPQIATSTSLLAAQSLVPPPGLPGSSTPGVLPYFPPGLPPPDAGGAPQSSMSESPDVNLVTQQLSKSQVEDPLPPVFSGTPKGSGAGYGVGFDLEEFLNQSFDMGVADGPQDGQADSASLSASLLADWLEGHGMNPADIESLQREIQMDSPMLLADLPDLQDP
A short description of experiment [17]: galactose survival enhancers in mitochondrial complex I cybrids – cell-based, galactose medium, ATP luminescence, primary screen (AID 1645843;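 active = z-score of at least 1.8 in each of two replicates, scored against plate mean and spread of sample wells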;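 note: positive z means more ATP and so rescue of galactose-driven cybrid death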). The conditions noted are these: complex I mutant cybrid cells, 72 h, stronger effect = higher value.
The nature of experiment [18]: P. berghei load reduction in hepatocytes – cell-based, HepG2, luciferase luminescence, HepG2 viability, primary screen (AID 624349; in the data active = parasite load remaining mostly below about 12%, no sharp cut-off; inactive = mostly above about 10%;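 note: 100% = mean of DMSO negative control wells on the same plate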). The conditions noted are these: P. berghei liver stage in HepG2, luciferase luminescence, concentration not given here; parasite load remaining: stronger effect = lower value; viability: measured here: HepG2 viability without parasites.
A short description of experiment [19]: MELAS cybrid and Rieske KO viability enhancers – cell-based, MELAS cybrids, Rieske KO mouse fibroblasts, CellTiter-Glo, primary screen (AID 1508586;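 active = mean z-score across replicates of 1.96 or higher in either the MELAS or the Rieske mutant cell line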;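 note: z relative to plate mean and SD of compound and empty wells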). The settings on record: low glucose.
Experiment [20] has as its target NAD(+) hydrolase SARM1 (Homo sapiens) (UniProt Q6SZW1). The experiment in a line: blocking NAD cleavage by SARM1 SAM-TIR – cell lysate, NAD-Glo luminescence (AID 1508614;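 active = compound whose remaining NAD level is above about 45 nM, limit read from the data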;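 note: higher remaining NAD means stronger inhibition of SARM1 NADase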). The conditions noted are these: SAM-TIR HEK293T lysate NADase, at 1 µM, stronger effect = higher value.
Setting [21] is: measured here: epithelial PC-3E GFP cell survival.
Where [22] appears, read: measured here: mesenchymal TEM4-18 mCherry cell survival.
Where [23] appears, read: measured here: relative caspase fold change +Dox/-Dox.
[24] abbreviates: measured here: total cells with miR-34 induction, stronger effect = lower value.
Setting [25] is: measured here: total cells without miR-34 induction.
Setting [26] is: MELAS cybrid survival, CellTiter-Glo 48 h, stronger effect = higher value.
Where [27] appears, read: Rieske KO mouse fibroblast survival, CellTiter-Glo 72 h.

Values joined by “and” are separate entries in the source; they are usually repeats but may differ in a detail not shown here. Identical values can stand only once. Where a structure was tested more than once in an assay, its records may differ in their call. Active and inactive are the calls of the source.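 Rule for the calls, unless noted: active = compound that reduces growth-factor-driven endothelial tube area in a mixed cell culture, no cutoff stated; inactive = the rest.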

6-phosphogluconate dehydrogenase, decarboxylating (Homo sapiens), sequence (P52209 whole entry, looked up): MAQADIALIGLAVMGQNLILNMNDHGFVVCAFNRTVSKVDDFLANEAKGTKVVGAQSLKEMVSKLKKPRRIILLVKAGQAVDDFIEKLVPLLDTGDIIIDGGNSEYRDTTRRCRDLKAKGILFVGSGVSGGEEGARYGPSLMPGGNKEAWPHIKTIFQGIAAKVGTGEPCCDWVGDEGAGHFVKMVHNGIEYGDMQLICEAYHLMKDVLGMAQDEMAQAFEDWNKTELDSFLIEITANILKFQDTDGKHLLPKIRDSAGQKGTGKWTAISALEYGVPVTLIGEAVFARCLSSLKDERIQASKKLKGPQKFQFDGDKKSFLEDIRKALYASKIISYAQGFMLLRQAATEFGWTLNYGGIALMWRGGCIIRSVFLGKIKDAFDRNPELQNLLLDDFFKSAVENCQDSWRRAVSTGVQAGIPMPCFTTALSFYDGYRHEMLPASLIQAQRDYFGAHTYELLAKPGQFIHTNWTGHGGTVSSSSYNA
NAD(+) hydrolase SARM1 (Homo sapiens), sequence (Q6SZW1 whole entry, looked up): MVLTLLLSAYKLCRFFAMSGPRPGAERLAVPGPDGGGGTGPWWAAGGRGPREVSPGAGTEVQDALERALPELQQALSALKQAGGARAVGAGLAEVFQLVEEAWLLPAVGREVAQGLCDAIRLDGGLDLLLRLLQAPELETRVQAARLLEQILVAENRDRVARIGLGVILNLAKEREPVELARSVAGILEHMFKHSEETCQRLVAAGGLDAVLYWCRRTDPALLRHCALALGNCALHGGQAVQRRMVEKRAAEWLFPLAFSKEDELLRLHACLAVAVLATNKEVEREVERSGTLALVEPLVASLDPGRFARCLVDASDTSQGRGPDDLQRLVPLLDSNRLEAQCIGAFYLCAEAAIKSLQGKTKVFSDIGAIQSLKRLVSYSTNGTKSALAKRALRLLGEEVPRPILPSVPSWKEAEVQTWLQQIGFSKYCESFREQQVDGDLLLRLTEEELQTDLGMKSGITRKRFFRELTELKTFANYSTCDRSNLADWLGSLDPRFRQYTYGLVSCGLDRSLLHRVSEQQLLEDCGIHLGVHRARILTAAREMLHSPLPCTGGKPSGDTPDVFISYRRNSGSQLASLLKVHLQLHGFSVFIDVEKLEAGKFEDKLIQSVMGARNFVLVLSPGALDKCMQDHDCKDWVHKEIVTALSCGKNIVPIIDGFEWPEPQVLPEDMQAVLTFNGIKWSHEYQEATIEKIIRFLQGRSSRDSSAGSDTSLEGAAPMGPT

As to `C=C(C)[C@H]1Cc2c(ccc3c2O[C@@H]2COc4cc(OC)c(OC)cc4[C@@H]2C3=O)O1`, the score in [1] turned out to be 3.23. In experiment [2], the cytochrome c release ratio came out at 1.15. In addition, the inhibition of aggregation in experiment [3] is 33.3%. Also, the nuclear beta-catenin stimulation in experiment [4] (at 10 µM) is 92.8% (active); in experiment [4] (stimulation, at 2 µM) it was 43.8%. Also, the insulin secretion stimulation in [5] is -0.1% (inactive). In addition, the viability decrease in experiment [6] is 4.4% (inactive). In addition, the tube area decrease in [7] is 107% (active). Moreover, in experiment [8], the GLP1 secretion stimulation was 2.2% (inactive). In addition, in [9], the inhibition of viability was 60.6% (active). The viability decrease (inhibition) in experiment [10] is 88.3% (active); in experiment [11], 83.4% (active). Further, in experiment [12], the inhibition was 10.4% (inactive). The red/green cell ratio (normalised) in experiment [13] was 1.19 (inactive). In addition, the normalised cell number amounted to 0.27 in experiment [13] (setting [21]) and 0.32 in experiment [13] (setting [22]). Moreover, in [14], the activity remaining is 92.3% (inactive). Moreover, the fold change was 1.11 (inactive) in experiment [15] (stronger effect = lower value) and 0.665 in [15] (setting [23]). Besides, the cell count in [15] (setting [24]) amounted to 1680; in [15] (setting [25]) it was 1510. Moreover, the luciferase signal in [16] is 52 AU (inactive). Also, the z-score in experiment [17] was -1.29 (inactive).
For `O=c1oc2ccccc2c(O)c1C(CC(O)c1ccc(-c2ccc(Br)cc2)cc1)c1ccccc1` (configuration not stated), the nuclear beta-catenin stimulation was 8.3% (inactive) in experiment [4] (at 10 µM) and 2.6% in [4] (stimulation, at 2 µM). For the same compound, the insulin secretion stimulation in experiment [5] was 3.6% (inactive). The viability decrease in experiment [6] was 100% (active). Besides, in [7], the tube area decrease was 2.4% (inactive). The GLP1 secretion stimulation in experiment [8] was 23.9% (active). The inhibition of viability in [9] is 101% (active). The viability decrease (inhibition) was 122% (active) in experiment [10] and 103% (active) in experiment [11].
As to `CC(=O)O[C@H]1C[C@H](O[C@H]2[C@@H](O)C[C@H](O[C@@H]3[C@@H](O)C[C@H](O[C@H]4CC[C@@]5(C)[C@H](CC[C@@H]6[C@H]5C[C@@H](O)[C@]5(C)[C@@H](C7=CC(=O)OC7)CC[C@]65O)C4)O[C@@H]3C)O[C@@H]2C)O[C@H](C)[C@H]1O[C@@H]1O[C@H](CO)[C@@H](O)[C@H](O)[C@@H]1O`, the nuclear beta-catenin stimulation was 1.6% (inactive) in experiment [4] (at 10 µM) and 0.9% in [4] (stimulation, at 2 µM). The insulin secretion stimulation in experiment [5] is 0.8% (inactive). For the same compound, in experiment [6], the viability decrease was 73.3% (active). Moreover, the tube area decrease in experiment [7] is 108% (active). Also, in experiment [8], the GLP1 secretion stimulation is -0.9% (inactive). Moreover, the inhibition of viability in [9] was 46.8% (active). Further, the viability decrease (inhibition) in experiment [10] was 54.2% (active); in [11] it was 55.1% (active).
In the case of `NCC(O)c1ccc(O)cc1` (configuration not stated), in experiment [1], the score worked out at 1.11. Also, the cytochrome c release ratio in experiment [2] was 0.99. For the same compound, in [3], the inhibition of aggregation was 55.6%. In experiment [18], the parasite load remaining is 79.5% (inactive) and 84.6% (inactive). The viability in [18] is 96% and 67.9%. In addition, the nuclear beta-catenin stimulation in experiment [4] (at 10 µM) is -0.4% (inactive); in experiment [4] (stimulation, at 2 µM) it was 0.8%. For the same compound, the insulin secretion stimulation in [5] is -2.1% (inactive). The viability decrease in experiment [6] is -4.35% (inactive). For the same compound, in experiment [7], the tube area decrease was -17.5% (inactive). The GLP1 secretion stimulation in experiment [8] is 1.6% (inactive). In addition, in [9], the inhibition of viability is -5% (inactive). The viability decrease (inhibition) in experiment [10] was 18.2% (inactive); in experiment [11] it was 1.65% (inactive). Further, the inhibition in experiment [12] is 8.94% (inactive). Further, the red/green cell ratio (normalised) in experiment [13] is 1 (inactive). In addition, the normalised cell number in [13] (setting [21]) turned out to be 0.98; in experiment [13] (setting [22]), 0.97. Also, the activity remaining in [14] was 125% (inactive). Besides, the z-score in experiment [19] (setting [26]) was -0.301 (inactive) and 0.485 (inactive); in [19] (setting [27]) it was -0.195 and -0.00807; in [17], 0.63 (inactive) and -0.045 (inactive). Moreover, the remaining NAD in [20] was 10 nM (inactive). In addition, in experiment [16], the luciferase signal was 80 AU (inactive).
In the case of `C[C@@H]1C[C@@H]([C@H](O)CC2CC(=O)NC(=O)C2)C(=O)[C@@H](C)C1`, in experiment [1], the score came to 0.04. Moreover, the cytochrome c release ratio in experiment [2] came to 1.07. Further, the inhibition of aggregation in experiment [3] stood at 91.3%. Also, in [18], the parasite load remaining is -0.1% (active) and 5.12% (inactive) and 0% (inactive). The viability in experiment [18] was 87.3% and 76.3% and 87.1%. The nuclear beta-catenin stimulation in experiment [4] (at 10 µM) is 28.9% (inactive); in experiment [4] (stimulation, at 2 µM) it was 25.8%. Moreover, the insulin secretion stimulation in experiment [5] is -1% (inactive). For the same compound, the viability decrease in experiment [6] was 88.7% (active). Besides, the tube area decrease in experiment [7] was 103% (active). Moreover, the GLP1 secretion stimulation in experiment [8] was -4.7% (inactive). In addition, the inhibition of viability in [9] is 78.7% (active). In addition, the viability decrease (inhibition) is 68.4% (active) in [10] and 67.6% (active) in experiment [11]. In experiment [12], the inhibition is -13.3% (inactive). For the same compound, in [13], the red/green cell ratio (normalised) was 0.97 (inactive). For the same compound, the normalised cell number in [13] (setting [21]) was 0.98; in experiment [13] (setting [22]), 0.96. For the same compound, in [14], the activity remaining was 112% (inactive). Further, the fold change in experiment [15] (stronger effect = lower value) was 1.05 (inactive) and 0.852 (inactive); in [15] (setting [23]), 1.03 and 1.84. In addition, the cell count in experiment [15] (setting [24]) was 2100 and 2650; in experiment [15] (setting [25]), 1990 and 3110. Further, the z-score in experiment [19] (setting [26]) is -0.121; in experiment [19] (setting [27]) it was 4.57. Besides, in [20], the remaining NAD was 10 nM (inactive). Also, the luciferase signal in experiment [16] was 20 AU (inactive).
